Screens deposited in PubChem BioAssay by Johns Hopkins Ion Channel Center.
A selection: hits, their analogues and other compounds. The true share with any hit is near 1.6%.
KCNQ2 enhance = potentiators of rat KCNQ2 potassium channel. 310,000 compounds, 0.54% hits. CHO-K1 KCNQ2, FluxOR thallium flux fluorescence; active compounds read high. B-score at 10 µM. O88943;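 active = fluorescence ratio B-score at least 3 SD of library B-scores, with initial fluorescence B-score within 3 of them, cut at about 5.3 in these data; same plate scores as AID 2156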;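 also: B-score of peak minus minimum over baseline fluorescence ratio after K+ and Tl+ stimulus; positive B-score means potentiation of KCNQ2 with more thallium influx and brighter signal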
Target sequence (O88943 whole entry, looked up): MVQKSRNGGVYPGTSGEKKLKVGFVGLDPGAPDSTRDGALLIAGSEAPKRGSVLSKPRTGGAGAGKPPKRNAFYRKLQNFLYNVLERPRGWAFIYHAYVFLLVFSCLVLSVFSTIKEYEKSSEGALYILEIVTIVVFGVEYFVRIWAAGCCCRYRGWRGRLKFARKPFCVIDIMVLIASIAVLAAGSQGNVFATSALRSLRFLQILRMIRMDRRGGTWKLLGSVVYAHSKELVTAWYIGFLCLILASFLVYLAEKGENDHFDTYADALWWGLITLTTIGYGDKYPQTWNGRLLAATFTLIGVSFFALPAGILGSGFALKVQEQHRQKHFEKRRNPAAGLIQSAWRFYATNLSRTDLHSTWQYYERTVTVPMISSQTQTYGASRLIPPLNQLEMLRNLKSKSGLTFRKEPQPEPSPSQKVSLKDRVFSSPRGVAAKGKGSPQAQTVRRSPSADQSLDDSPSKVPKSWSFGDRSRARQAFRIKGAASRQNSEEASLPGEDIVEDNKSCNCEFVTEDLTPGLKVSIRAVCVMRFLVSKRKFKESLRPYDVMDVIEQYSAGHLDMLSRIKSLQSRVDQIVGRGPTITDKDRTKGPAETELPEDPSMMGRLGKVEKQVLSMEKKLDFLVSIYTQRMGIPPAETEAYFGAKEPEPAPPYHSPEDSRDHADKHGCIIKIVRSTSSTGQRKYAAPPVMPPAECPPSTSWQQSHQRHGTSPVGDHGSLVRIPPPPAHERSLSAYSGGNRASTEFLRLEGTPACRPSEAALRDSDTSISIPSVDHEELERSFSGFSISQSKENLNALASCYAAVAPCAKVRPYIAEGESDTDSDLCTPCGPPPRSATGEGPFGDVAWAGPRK
KCNQ2 block = blocks the rat KCNQ2 potassium channel; CHO-K1 KCNQ2, FluxOR thallium flux, 20 min; active compounds read low; 310,000 compounds, 1.1% hits; O88943; B-score at 10 µM;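 active = fluorescence ratio B-score at most minus 3 library SDs, with starting brightness B-score within 2 library SDs, cut at about -5.5 in these data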
Active calls of the source: *; i = inactive; / = no result shown.

SMILES	KCNQ2 enhance	KCNQ2 block
Cc1ccccc1/C=C1\CCCc2ccccc2C1=O	/	i
O=C(Nc1nc2ccccc2s1)C1CCCN1S(=O)(=O)c1ccc(Cl)cc1 (stereo unspecified)	-5.6	-5.6*
COc1ccc(-c2cc(-c3nnc(COC(=O)c4ccncc4)o3)c3ccccc3n2)cc1OC	0.29	i
CSCCC(NC(=O)c1ccc(Cl)cc1Cl)C(=O)OC1CCCCC1=O (stereo unspecified)	-8.1	-8.1*
CCOC(=O)C1(Cc2cccc(F)c2)CCN(C(=O)c2ccoc2C)CC1	/	i
CN(C)CC1CCCCC1OC(=O)c1ccc(Cl)cc1 (stereo unspecified)	0.35	i
CC1(C)OC2OC(C(=O)N/N=C/c3ccccc3F)C3OC(C)(C)OC3C2O1 (stereo unspecified)	1.1	i
O=C(O)c1ccccc1NS(=O)(=O)c1cccc(-n2sc3ccccc3c2=O)c1	13*	i
CCC1CCCCN1C(=O)COc1c(Br)cc(Br)c2cccnc12 (stereo unspecified)	-7.8	-7.8*
O=C(CCCc1ccccc1)Nc1ccnn1C1CCN(Cc2ccccn2)CC1	6.4*	i
O=c1c2ccccc2nc(SCc2cc([N+](=O)[O-])cc3c2OCOC3)n1-c1ccccc1	-6.1	-6.1*
O=C(Nc1cc(C(=O)N2CCN(c3ccccc3O)CC2)ccc1Cl)c1cccs1	/	i
COc1ccc(C)cc1Nc1n[n+](-c2ccccc2)c(-c2ccc(N(C)C)cc2)s1	-5.7	-5.7*
Cc1ccc(NC(=S)N2CCN(S(C)(=O)=O)CC2)cc1Cl	/	i
Cc1ccc(OCc2nnc(SCC(=O)c3cccc([N+](=O)[O-])c3)n2C)cc1	/	i
COc1ccc(N2CCN(c3ncnc4scc(-c5ccc(C)cc5)c34)CC2)cc1	3.5	i
COC(=O)/C=C/c1ccc2c(c1)OCO2	1.8	i
COc1ccc(CNC(=O)CN(C(=O)CCC(=O)Nc2ccccn2)c2cccc(C)c2C)cc1	/	i
COc1ccccc1C(=O)NC(=Nc1nc2ccccc2o1)NC(=O)c1ccccc1OC	-14	-14*
O=C(Nc1nc2c(s1)CCc1ccccc1-2)c1cccs1	0.02	i
Cc1sc2ncn(/N=C/c3ccco3)c(=O)c2c1C	/	i
COC(=O)[C@@]12CCCCN1[C@H](c1ccc(-c3cccc(Cl)c3)c(OC)c1)[C@H]1C(=O)N(C)C(=O)[C@H]12	/	i
CC(=O)c1sc(NC(=O)CCCOc2ccc(Cl)cc2)nc1C	/	i
COc1cccc(NC(=O)c2cc(-c3ccc(OC)cc3OC)nc3ccccc23)c1	-6.4	-6.4*
CCN1CCCC1CNC(=O)c1ccc2c(c1)NC(=O)/C(=C\c1ccc(C)cc1)S2 (stereo unspecified)	-7.6	-7.6*
SMILES	KCNQ2 enhance	KCNQ2 block
COC(=O)Cc1ccc(N(Cc2ccccc2F)S(=O)(=O)c2ccc(Cl)cc2)cc1	-8.2	-8.2*
Cc1ccc(NC(=O)C2CCCN(C(=O)NCc3ccccc3)C2)c(C)c1 (stereo unspecified)	0.19	i
CC(C)(c1ccccc1)c1ccc(OCCn2cnc3ccccc3c2=O)cc1	-7.4	-7.4*
O=C(Cc1ccccc1)NC1CCSc2ccccc21 (stereo unspecified)	-5.8	-5.8*
COc1ccc(NC(=O)CN2CCN(C3c4ccccc4-c4ccccc43)CC2)cc1	/	i
CC(C)N1CCc2c(sc(NC(=O)c3nc4ccccc4s3)c2C(N)=O)C1	/	i
O=C(NN1C(=O)/C(=C/c2ccc(O)cc2)SC1=S)c1ccccc1O	-6	-6*
C=CCNC(=O)c1sccc1Oc1ccc(F)cc1[N+](=O)[O-]	1.1	i
COc1cc(NC(=O)Cc2ccccc2)ccc1NC(=O)c1ccccc1	1.6	i
Nc1cccc(P(=O)(c2ccccc2)c2ccccc2)c1	/	i
O=C(Oc1ccc(Cl)c2cccnc12)C12CC3CC(CC(C3)C1)C2	/	i
O=C(OCC(=O)N1CCN(C(=O)c2ccco2)CC1)c1cc(-c2ccccc2)nc2ccccc12	/	i
C/C(=C\C(=O)c1ccccc1)NNc1nc2ccccc2s1	-5.7	-5.7*
O=C(N/N=C/c1sc(N2CCOCC2)nc1-c1ccccc1)c1ccccc1F	/	i
Cc1cc(C)n(-c2nc(-n3nc(C)cc3C)c3c4c(sc3n2)COC(C)(C)C4)n1	-8	-8*
Cc1cc(C)c2c(NC(=O)CCl)nn(C)c2n1	0.1	i
CCCC/C=C/C(NC(=O)CCc1ccccc1)c1ccccc1 (stereo unspecified)	/	i
Cc1cc(SCC(=O)c2cccs2)n2nc(C)c(-c3ccccc3)c2n1	6*	i
O=C(C(Cl)c1ccccc1)N1CCOCC1 (stereo unspecified)	/	i
CSc1ccccc1NC(=O)Nc1cccc(Cl)c1C	0.05	i
CCOC(=O)C(Cc1ccccc1)C(=O)NCc1cccnc1 (stereo unspecified)	0.94	i
C=C1N(c2cccc(Cl)c2)C(=O)OC1(C)C	0.09	i
CC(C(=O)Nc1ccccc1Oc1ccccc1)c1ccccc1 (stereo unspecified)	8.9*	i
